D1 potentiator – enhances dopamine response at the human D1 receptor. actives 0.036% (n = 360,000). P21728. HEK293 TREx D1 cells, calcium flux, dopamine EC20 potentiation. potentiation, % at 10 µM. AID 504651; in the data active = potentiation above about 30%; also: 0% is about no effect
D1 agonist – human D1 receptor agonism | activation, % at 2 µM | actives 1% (n = 360,000) | P21728 | HEK293 T-REx D1 cells, calcium flux, agonist mode; also: 0% is about no effect
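Inducible HEK293 T-REx D1 cells, force-coupled to calcium signalling, were plated at 4000 cells/well with tetracycline and held overnight at 30 C. After no-wash calcium dye loading, compound-evoked calcium rise over 180 s flagged agonists.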
TRHR enhancer – TRH receptor (human) allosteric enhancement | TRHR cells, fluo-8 calcium fluorescence, EC20 TRH enhancement | enhancement, % at 2 µM | actives 0.66% (n = 360,000); in the data active = enhancement above about 30%; also: 0% is about no effect
Target sequence (P34981 whole entry, looked up): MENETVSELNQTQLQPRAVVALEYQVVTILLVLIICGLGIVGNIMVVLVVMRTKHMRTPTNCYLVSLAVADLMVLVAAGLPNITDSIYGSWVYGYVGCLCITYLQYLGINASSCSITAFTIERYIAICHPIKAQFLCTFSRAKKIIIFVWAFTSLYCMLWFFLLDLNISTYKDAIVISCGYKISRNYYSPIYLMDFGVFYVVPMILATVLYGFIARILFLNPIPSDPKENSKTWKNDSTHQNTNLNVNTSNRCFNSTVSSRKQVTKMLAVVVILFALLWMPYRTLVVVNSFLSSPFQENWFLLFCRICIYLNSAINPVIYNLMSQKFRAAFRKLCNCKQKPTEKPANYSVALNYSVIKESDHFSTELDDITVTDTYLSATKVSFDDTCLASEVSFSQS
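Enhancer read-out: after compound pinning and an initial kinetic agonist-mode read, an EC20 of TRH (10 nM final) was injected and fluo-8 calcium signal (Ex 480/Em 530) followed at 1 s/cycle for 100 cycles in TRHR-expressing cells.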
D1 antag – blocks dopamine activation of the human D1 receptor | AID 504652 | P21728 | actives 3.2% (n = 360,000) | HEK293 TREx D1 cells, calcium flux, dopamine EC80; active compounds read low | activity change, negative = inhibition, % at 10 µM; in the data active = activity change below about -30%; also: % is scaled to controls: 0 for no effect and ±100 for the full control effect
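Kinetic fluorescence of a calcium dye serves as the read-out. D1-expressing Hek293 Trex cells, induced overnight at 30 C, are exposed to compound for 180 s before an EC80 dopamine addition, then read 180 s further.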
TRHR agonist – agonists of human TRH receptor | actives 0.18% (n = 360,000) | P34981 | activation, % at 2 µM | TRHR cells, calcium flux fluo-8, FDSS agonist mode; also: 0% is about no effect
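Steps: seed TRHR cells overnight; add fluo-8 no-wash Ca dye, RT 30 min–1.5 h; record 10 s baseline; pin-transfer compounds; monitor fluorescence 1 cycle/s for the agonist window. Calcium increases flag candidate agonists.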
The depositor's hits bear a star; ! = repeats disagree. In the library only some 4.7% were active in any assay of this set; here they are far more common. Rule as the data show it, unless noted: active = activation above about 30%; inactive = the rest.

For Cc1cc(C)nc(/N=C(\N)Nc2cccc([N+](=O)[O-])c2)n1 the results were D1 potentiator -5, D1 agonist 34*, TRHR enhancer 3, D1 antag -7 and TRHR agonist -1.
For Cc1cccc(-c2noc(-c3cccnc3NCc3ccccc3Cl)n2)c1 the results were D1 potentiator 0, D1 agonist 7, TRHR enhancer 2, D1 antag -12 and TRHR agonist 0.
Screening O=S(=O)(c1ccc2c(c1)OCCO2)N1CCN(S(=O)(=O)c2ccc(F)cc2F)CC1 returned D1 potentiator -4, D1 agonist 3, TRHR enhancer 1, D1 antag 8 and TRHR agonist 0.
Cc1cc(NS(=O)(=O)c2ccc(NC(=O)COc3ccc(Cl)cc3)cc2)nc(C)n1 was read as D1 potentiator 0, D1 agonist 1, TRHR enhancer -8, D1 antag 5 and TRHR agonist 0.
`COc1ccc(-c2cn3c(n2)sc2cc(C(=O)NCCc4ccccc4)ccc23)cc1` gave D1 potentiator -1, D1 agonist 1, TRHR enhancer 14, D1 antag -8 and TRHR agonist 0.
N=c1oc2ccccc2cc1C(=O)Nc1ccccc1 was read as D1 potentiator 0, D1 agonist 8, TRHR enhancer -2, D1 antag 18 and TRHR agonist 0.
Cc1cccc(Nc2nnc(-n3nc(C)cc3C)c3ccccc23)c1 was read as D1 potentiator -2, D1 agonist 0, TRHR enhancer 1, D1 antag -7 and TRHR agonist -1.
Screening CCCOc1ccc(CCc2n[nH]c(=S)n2Cc2ccccc2)cc1 returned D1 potentiator -3, D1 agonist 4, TRHR enhancer -3, D1 antag -43* and TRHR agonist 0.
Cc1ccccc1OCc1ccc(-c2nc(C#N)c(NCCCN(C)C)o2)o1 was read as D1 potentiator -1, D1 agonist 44*, TRHR enhancer 6, D1 antag -22 and TRHR agonist 0.
`CCOC(=O)c1ccc(CN(Cc2ccc(C)cc2)S(=O)(=O)c2ccc(F)c(C(=O)Nc3ccc(C)c(F)c3)c2)cc1` gave D1 potentiator -2, D1 agonist 8, TRHR enhancer 2, D1 antag -46* and TRHR agonist 2.
`Cc1ccc(C)c(NC(=O)CSc2nc3ccccc3nc2N2CCOCC2)c1` gave D1 potentiator 7, D1 agonist 1, TRHR enhancer -1, D1 antag -46*! and TRHR agonist -1.
For CCC1=NN(C(=O)Cc2ccccc2)C(O)(c2ccncc2)C1 (centres undefined) the results were D1 potentiator -3, D1 agonist 15, TRHR enhancer 26, D1 antag -41* and TRHR agonist -1.
For Cc1cc(C)c(NC(=O)C2CCN(C(=O)N3CC(C)Oc4ccc(Cl)cc43)CC2)c(C)c1 (centres undefined) the results were D1 potentiator 0, D1 agonist 0, TRHR enhancer -11, D1 antag -10 and TRHR agonist 0.
`CCOc1ccccc1CN1CCN(C/C=C/c2ccc(OC)cc2)CC1CCO` (centres undefined) gave D1 potentiator -6, D1 agonist 12, TRHR enhancer -6, D1 antag -26 and TRHR agonist 3.
Screening O=C1/C(=C\c2cccc([N+](=O)[O-])c2O)SC(=S)N1Cc1ccccc1 returned D1 potentiator 0, D1 agonist 6, TRHR enhancer -1, D1 antag -26 and TRHR agonist 0.
`N=C(N)Cc1ccccc1Sc1ccccc1` gave D1 potentiator -8, D1 agonist 5, TRHR enhancer -7, D1 antag -49* and TRHR agonist 2.
`Cc1ccc(C(=O)CNc2ccccc2)cc1` gave D1 potentiator 1, D1 agonist 3, TRHR enhancer 0, D1 antag -4 and TRHR agonist -1.
Screening CCOc1ncccc1C(=O)NNC(=O)c1cccc(S(=O)(=O)Nc2ccc(OC)cc2)c1 returned D1 potentiator -14, D1 agonist 3, TRHR enhancer -5, D1 antag -46* and TRHR agonist 0.
`COc1ccccc1CCNS(=O)(=O)c1ccc(N2CCCCS2(=O)=O)cc1` gave D1 potentiator 0, D1 agonist 13, TRHR enhancer 0, D1 antag -12 and TRHR agonist 0.
`C[C@@H]1C[C@@H]2OC(=O)[C@]3(C)[C@H]2[C@@H](OC3(C)O)[C@]2(C)C(=O)C=C[C@H]12` (some centres undefined) gave D1 potentiator -6, D1 agonist 5, TRHR enhancer 0, D1 antag -37* and TRHR agonist -1.
Screening O=C(CSc1ncnc2sccc12)Nc1ccccc1F returned D1 potentiator -2, D1 agonist 2, TRHR enhancer -9, D1 antag -5 and TRHR agonist -1.
`Cc1cc(Cl)ccc1Nc1ncnc2onc(C)c12` gave D1 potentiator -6, D1 agonist 5, TRHR enhancer -9, D1 antag 3 and TRHR agonist 1.
`COc1cccc(N2C(=O)CC(Nc3ccc(N4CCOCC4)cc3)C2=O)c1` (centres undefined) gave D1 potentiator -6, D1 agonist 1, TRHR enhancer -6, D1 antag -17 and TRHR agonist 0.
`COC(=O)N/N=C/c1cc(Br)ccc1O` gave D1 potentiator 5, D1 agonist -1, TRHR enhancer 5, D1 antag 6 and TRHR agonist 0.
`S=C(NCCN(C1CCCCC1)C1CCCC1)Nc1cccc(Cl)c1` gave D1 potentiator -4, D1 agonist 31*, TRHR enhancer 2, D1 antag 11 and TRHR agonist 3.
COc1ccc(NC(=O)NNC(=O)COc2ccc3cc(Br)ccc3c2)cc1OC was read as D1 potentiator 0, D1 agonist 8, TRHR enhancer -4, D1 antag -3 and TRHR agonist 1.
Screening COCCN1C(=O)/C(=C/c2ccc(OCc3ccc(C(=O)O)cc3)c(OC)c2)SC1=Nc1ccccc1 returned D1 potentiator -4, D1 agonist 4, TRHR enhancer 2, D1 antag -37* and TRHR agonist 0.
Screening CC(=O)c1ccc(NC(=O)C2=CC(c3ccc4c(c3)OCO4)=NS(=O)(=O)N2C)cc1 returned D1 potentiator 1, D1 agonist 33*!, TRHR enhancer -7, D1 antag -15 and TRHR agonist 1.
For NC(=O)c1c(N)sc2c1CCCC2 the results were D1 potentiator 1, D1 agonist 2, TRHR enhancer 4, D1 antag -6 and TRHR agonist 0.
`O=C(c1ccccc1NS(=O)(=O)c1ccc(Br)cc1)N1CCOCC1` gave D1 potentiator -4, D1 agonist 4, TRHR enhancer -2, D1 antag -33* and TRHR agonist 0.

Screens deposited in PubChem BioAssay by National Center for Advancing Translational Sciences (NCATS).
